# Source: PubChem BioAssay AID588432 (Broad Institute, 2011)
# Activity calls are given as the source filed them.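 The calls were made as follows: active = luciferase inhibitors whose fitted dose curve gives a half-maximal potency within ten times the top tested dose; inconclusive = flat curve with 30 to 70% inhibition, or a poor fit; inactive = the rest.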
# Assay: luciferase inhibitors in kinase-free ADP detection – biochemical, luminescence, cherry-pick, set 04, artefact control for Dyrk1A inhibitor project, dose response (AID 588432)
# Conditions: ADP-Glo luminescence without kinase, luciferase artifact; series mostly up to 12 µM
row,SMILES,outcome
1,CCN1/C(=C/C(C)=O)Sc2ccc(OC)cc21,inactive
2,c1csc(CNc2ncnc3ccc(-c4ccoc4)cc23)c1,inactive
3,FC(F)(F)c1cccc(Nc2nccc(-c3ccc4c(c3)OCO4)n2)c1,inactive
4,CN(C)c1ccc(-c2nccc(NCc3cccs3)n2)cc1,inactive
5,CN(Cc1nccs1)c1ncnc2ccc(-c3ccc4c(c3)OCO4)cc12,inactive
6,Cc1c(-c2ccnc(NCc3cccnc3)n2)sc(=O)n1C,inactive
7,CCCNc1ncnc2ccc(-c3ccc4c(c3)OCO4)cc12,inactive
8,Clc1ccccc1-c1ccc2ncnc(NCc3ccc4c(c3)OCO4)c2c1,inactive
9,Cc1nc(CNc2ncnc3ccc(-c4ccc5c(c4)OCO5)cc23)cs1,inactive
10,c1nc(NCC2CCCO2)c2cc(-c3ccc4c(c3)OCO4)ccc2n1 (stereo unspecified),inactive
11,Cc1ccsc1CNc1ncnc2ccc(-c3ccc4c(c3)OCO4)cc12,inactive
12,Clc1ccc(CNc2ccnc(-c3ccc4[nH]ncc4c3)n2)cc1Cl,inactive
13,Clc1ccc(Nc2nccc(-c3ccc4c(c3)OCO4)n2)cc1,inactive
14,c1cncc(CNc2ccnc(-c3ccc4cn[nH]c4c3)n2)c1,inactive
15,Cn1ccc2cc(-c3ccc4ncnc(NCc5cccc(F)c5)c4c3)ccc21,inactive
16,c1cncc(CNc2ccnc(-c3ccc4[nH]ncc4c3)n2)c1,inactive
